In PubChem BioAssay AID651957 (The Scripps Research Institute Molecular Screening Center, 2012):
Among all 370,000 compounds or so, about 620 (0.17%) were called active. This is one part of a sample in which actives are shown more often than they occur.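 How the source made its calls: active means inhibition above the mean inhibition of all tested compounds plus 3 SD, set per campaign (cut at about 52% in these data); inactive means the rest.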

target: Nuclear receptor coactivator 2 (Homo sapiens) (UniProt Q15596); test: inhibition of GAL4-SRC2 driven luciferase reporter, primary screen, SRC2 inhibitor project, cell-based, luminescence (AID 651957); conditions: HEK293 GAL4-SRC2 luciferase reporter, at 9 µM, hits give high values;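 further: 0% = DMSO treated cells and 100% = cells given Gossypol at 36 µM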
Sequence (Q15596 whole entry, looked up, the tested form may be a part): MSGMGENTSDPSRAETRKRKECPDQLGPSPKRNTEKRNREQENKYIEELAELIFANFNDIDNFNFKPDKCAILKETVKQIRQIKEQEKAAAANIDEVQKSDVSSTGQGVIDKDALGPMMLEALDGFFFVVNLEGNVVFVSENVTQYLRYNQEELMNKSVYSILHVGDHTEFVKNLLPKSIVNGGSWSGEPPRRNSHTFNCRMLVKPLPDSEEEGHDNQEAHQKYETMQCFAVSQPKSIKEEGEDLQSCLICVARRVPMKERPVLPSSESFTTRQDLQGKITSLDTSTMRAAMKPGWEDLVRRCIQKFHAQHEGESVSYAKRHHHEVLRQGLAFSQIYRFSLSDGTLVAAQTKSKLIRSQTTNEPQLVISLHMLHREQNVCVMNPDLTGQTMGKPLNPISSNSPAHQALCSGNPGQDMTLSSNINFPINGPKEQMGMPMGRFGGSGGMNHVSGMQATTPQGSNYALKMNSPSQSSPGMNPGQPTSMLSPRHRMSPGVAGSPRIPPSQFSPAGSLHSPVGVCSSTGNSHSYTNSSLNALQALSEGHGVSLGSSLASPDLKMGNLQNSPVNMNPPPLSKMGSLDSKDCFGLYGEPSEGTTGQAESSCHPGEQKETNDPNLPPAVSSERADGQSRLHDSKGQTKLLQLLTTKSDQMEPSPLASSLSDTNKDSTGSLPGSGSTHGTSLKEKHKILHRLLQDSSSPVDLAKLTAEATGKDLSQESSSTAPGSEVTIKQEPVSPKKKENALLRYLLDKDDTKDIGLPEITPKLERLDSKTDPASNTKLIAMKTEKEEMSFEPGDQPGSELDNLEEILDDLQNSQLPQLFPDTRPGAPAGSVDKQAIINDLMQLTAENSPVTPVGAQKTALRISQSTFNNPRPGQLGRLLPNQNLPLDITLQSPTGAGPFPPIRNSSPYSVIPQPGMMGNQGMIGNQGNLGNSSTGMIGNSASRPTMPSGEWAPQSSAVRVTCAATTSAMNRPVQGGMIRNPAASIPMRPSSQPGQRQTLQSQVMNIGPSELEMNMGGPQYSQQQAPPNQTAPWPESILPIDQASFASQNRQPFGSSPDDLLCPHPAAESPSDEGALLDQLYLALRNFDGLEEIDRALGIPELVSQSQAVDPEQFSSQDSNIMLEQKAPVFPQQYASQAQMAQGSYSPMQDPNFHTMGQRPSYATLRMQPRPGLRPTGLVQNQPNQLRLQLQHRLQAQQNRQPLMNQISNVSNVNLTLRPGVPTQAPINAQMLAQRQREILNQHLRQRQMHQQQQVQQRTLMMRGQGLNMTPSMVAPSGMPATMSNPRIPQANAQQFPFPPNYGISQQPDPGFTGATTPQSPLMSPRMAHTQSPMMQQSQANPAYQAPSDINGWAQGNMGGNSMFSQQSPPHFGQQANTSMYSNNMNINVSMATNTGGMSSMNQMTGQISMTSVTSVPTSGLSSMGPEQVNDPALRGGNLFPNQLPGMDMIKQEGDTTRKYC

Row | Structure (SMILES) | inhibition
1 | CN(C)S(=O)(=O)c1ccc(NC(=O)COC(=O)Cn2[nH]c(=O)c3ccccc3c2=O)cc1 | 10.7% (inactive)
2 | COc1ccc(S(=O)(=O)N2CCc3ccccc32)cc1C(=O)Nc1cc(S(C)(=O)=O)ccc1Cl | -10.2% (inactive)
3 | Cc1ccc(NC(=O)Nc2cc(C)nn2-c2ccccc2)cc1 | -32.3% (inactive)
4 | COc1ccc(NC(=O)CN2C(=O)CSC2=O)cc1 | -15.1% (inactive)
5 | O=C(NCc1nnc(SCC(=O)N2CCCCCC2)o1)c1ccc(F)cc1 | -14.4% (inactive)
6 | COCCC(=O)Nc1ccc2c(c1)CN(C(=O)CCOC)CC2 | 9.25% (inactive)
7 | CCC(CO)Nc1cccc2c1S(=O)(=O)N(Cc1cn(Cc3ccccc3C(F)(F)F)nn1)Cc1ccccc1O2 (stereo not given) | -19.2% (inactive)
8 | COCCCNC(=O)C[C@H]1C[C@@]2(C(=O)OC)C(=C[C@H](C(C)(C)C)O[C@@H]2C)N(Cc2ccc(Cl)cc2Cl)C1=O | 16.8% (inactive)
9 | COc1ccc2c(c1)CN1CN(CCc3ccccc3)S(=O)(=O)CC21 (stereo not given) | 5.4% (inactive)
10 | CCCOc1ccc(F)cc1-c1cc(C(=O)Nc2ccc(F)cc2)[nH]n1 | 0.04% (inactive)
11 | CCC(c1ccc(NC(=O)OC(C)(C)C)cc1)c1cc(OC)cc(OC)c1 (stereo not given) | 11.3% (inactive)
12 | Nn1c(SCC(=O)Nc2ccc(S(N)(=O)=O)cc2)nnc1-c1n[nH]c2c1CCC2 | 10.6% (inactive)
13 | Clc1ccc(Cl)c(Oc2ccc(Oc3nc(Cl)ccc3Cl)cc2)n1 | -10% (inactive)
14 | Cc1ccc(-n2c(SCC(=O)Nc3ccc(S(=O)(=O)Nc4nccs4)cc3)nnc2-c2ccccn2)cc1 | 9.13% (inactive)
15 | COc1ccc(/C=C2/SC(=O)N(CCCCCC(=O)Nc3ccccc3C(=O)O)C2=S)cc1 | 58.3% (active)
16 | CCOC(=O)c1sc(N)c(C#N)c1COC(=O)C1=COCCO1 | 7.27% (inactive)
17 | COC(=O)C1=C(C)N(Cc2cccc(C(F)(F)F)c2)C(=NCc2ccccc2)NC1c1ccc(Cl)cc1 (stereo not given) | -0.5% (inactive)
18 | OCC[C@H]1C[C@H](O)[C@@H](O)[C@]2(CCc3ccccc3O2)O1 | 3.27% (inactive)
19 | CCOC(=O)c1ccccc1NS(=O)(=O)c1c(C)nc2sccn2c1=O | -4.6% (inactive)
20 | COc1ccc(C(C#N)=C2C=CC(=NO)c3ccccc32)cc1 | 23.7% (inactive)
21 | CCCCOCCCNC(=O)C[C@H]1C[C@@]2(C(=O)OC)C(=C[C@H](COCc3ccccc3)O[C@@H]2C)N(Cc2cccc3ccccc23)C1=O | 6.59% (inactive)
22 | O=C1CC[C@@H](COc2ccc3[nH]cc(-c4ccccc4)c3c2-c2ccccc2)N1 | 4.07% (inactive)
23 | Nc1[nH]c(/C=C2/CCCCC2n2[nH]c(=O)n(-c3ccccc3)c2=O)c(Cc2ccccc2)[n+]1Cc1ccccc1 (stereo not given) | 12.9% (inactive)
24 | O=C1NC(c2ccccc2)Oc2ccccc21 (stereo not given) | -0.1% (inactive)
25 | Cc1nc(=O)c(-c2ccccc2)c(C)n1-c1ccc(Br)cc1 | -29.2% (inactive)
26 | CCOC(=O)[C@]12CCCC3=C1N(CCC3)C(=O)[C@@H](CC(=O)N1CCSCC1)C2 | 12.6% (inactive)
27 | CC(c1ccc(N)cc1)c1cn(C)c2ccccc12 (stereo not given) | -4.44% (inactive)
28 | CC1CCC(N2CC(=O)N(Cc3ccc4c(c3)OCO4)C(c3ccc(F)cc3)C2=O)CC1 (stereo not given) | 3.66% (inactive)

Row | Structure (SMILES) | inhibition
29 | CC(=O)Nc1ccc(S(=O)(=O)N2CCCC2C(=O)O)cc1 (stereo not given) | 10.5% (inactive)
30 | Cc1ccc(C(=O)N(Cc2ccccn2)CC2CCCO2)cc1 (stereo not given) | -16.2% (inactive)
31 | CCOc1ccc(NC(=O)COC(=O)C2CCC(=O)N2)c([N+](=O)[O-])c1 (stereo not given) | -12.2% (inactive)
32 | O=C(Nc1nc2ccc(Cl)cc2s1)c1cc(-c2ccc(Cl)cc2)nc2ccccc12 | -2.88% (inactive)
33 | COC(=O)c1ccc(CN2C(=O)[C@]3(OCCC=C[C@H]3C)c3c(Br)cccc32)cc1 | 4.53% (inactive)
34 | Cc1ccc2oc(=O)c3cnn(CC(=O)N(Cc4ccco4)C4CCCCC4)c3c2c1 | -25.6% (inactive)
35 | COc1cc(F)ccc1-c1cc(C(=O)NCC2CCCCC2)[nH]n1 | -20% (inactive)
36 | COC(=O)[C@]12C[C@H](CC(=O)NCc3ccccc3)C(=O)N(CCC3=CCCCC3)C1=C[C@H](C(C)(C)C)O[C@@H]2C | 28.1% (inactive)
37 | NNC(=O)C1CC(O)CN1S(=O)(=O)c1ccc(Cl)cc1 (stereo not given) | 23.4% (inactive)
38 | CC(=O)Nc1ccc(S(=O)(=O)Nc2ccc(N3CCCCC3)cc2)cc1 | 63.2% (active)
39 | Cc1cc(OCCCC(=O)NCCN2C(=O)S/C(=C\c3cccnc3)C2=O)ccc1Cl | -14.1% (inactive)
40 | CC1(C)CC(=O)c2sc(N)nc2C1 | 3.79% (inactive)
41 | COc1ccc(-n2c(SCC(=O)Nc3ccc(C)c(Cl)c3)nc3ccccc3c2=O)cc1 | -1.63% (inactive)
42 | CCOC(=O)C1=C(c2ccc(OC)cc2)C(=O)c2ccccc2C1=O | 73.8% (active)
43 | Cc1cc(C(=O)COC(=O)CNC(=O)c2ccc(F)cc2)c(C)n1Cc1ccco1 | -4.87% (inactive)
44 | COC[C@@H]1CCCN1c1ccc2c(c1)O[C@H](C)CCN(C1CC1)S2(=O)=O | 14.3% (inactive)
45 | COc1cccc(NC(=O)C2(C)CCN2Cc2ccccc2Cl)c1 (stereo not given) | -0.04% (inactive)
46 | CC(=O)Nc1ccc(NC(=O)C(C)n2c3ccccc3c3nc(=O)cc(C)n32)cc1 (stereo not given) | -6.71% (inactive)
47 | O=C(NC1CCCCN(Cc2cccc(C(F)(F)F)c2)C1=O)c1ccccc1I (stereo not given) | 18.9% (inactive)
48 | CCOC(=O)CN(C(=O)COc1nc(C)cc(C)c1C#N)c1ccc(Cl)cc1 | -18% (inactive)
49 | O=C(NCc1ccc2c(c1)OCO2)c1cc2c(s1)CS(=O)(=O)C2 | 13.1% (inactive)
50 | COC(=O)C1=C(C)N(Cc2cccc(C(F)(F)F)c2)C(=NCc2cccc(C(F)(F)F)c2)NC1c1ccccc1C(F)(F)F (stereo not given) | -30.7% (inactive)
51 | C[C@@H]1COc2cccc(N3CCCC3)c2S(=O)(=O)N1C | -9.18% (inactive)
52 | Cc1cc(N2CCN(C(=O)OC(C)(C)C)C[C@H]2C)ccc1N1CCN(Cc2ccccc2)[C@H](C)C1 | -2.83% (inactive)
53 | CN(C)[C@H]1CCN(c2cccc3c2S(=O)(=O)N2CC[C@H](C2)O3)C1 | -9.6% (inactive)
54 | Cc1cccc(Nc2nc3c(S(=O)(=O)c4ccccc4)nnn3c3ccccc23)c1C | 6.13% (inactive)
55 | C=CCOc1ccc(/C=C2\SC(=S)N(CCC(=O)O)C2=O)cc1 | 85.7% (active)
